Data on 14 substances can be found in the supplement of paper PMC8728848.

Experiment in all cases: glycan array binding signal (z-score within array); higher = stronger binding
The test system of assay [1] is GlcNAc(b1-4)GlcNAc(b1-4)GlcNAc(b1-4)GlcNAc(b1-4)GlcNAc(b1-4)GlcNAc. The following applies: glycan notation: IUPAC condensed, linker removed. Put shortly:
(§1)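 Arrays were curated from the Consortium for Functional Glycomics database, 3228 in total, and kept only where the protein sequence was available. Binding is expressed as a within-array Z-score. This score was averaged across arrays of the same protein sequence at different concentrations or buffers and across linkers, and negative values can be read as non-binding.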

In assay [2] the test system is GlcNAc(b1-4)GlcNAc(b1-4)GlcNAc(b1-4)GlcNAc(b1-4)GlcNAc. The following applies: glycan notation: IUPAC condensed, linker removed. Put shortly: as §1
In a further assay the test system is Kdn(a2-3)Gal(b1-3)GlcNAc. The following applies: glycan notation: IUPAC condensed, linker removed. Put shortly:
as §1

The test system of assay [3] is Man(a1-2)Man(a1-2)Man(a1-3)[Man(a1-2)Man(a1-6)[Man(a1-3)]Man(a1-6)]Man(b1-4)GlcNAc(b1-4)GlcNAc. The following applies: glycan notation: IUPAC condensed, linker removed; mutation: D138V, E140I. Put shortly: as §1
Assay [4] has as its system Man(a1-2)Man(a1-2)Man(a1-3)Man. The following applies: glycan notation: IUPAC condensed, linker removed. An outline of the steps: as §1
Assay [5] has as its system Man(a1-2)Man(a1-2)Man(a1-3)[Man(a1-2)Man(a1-3)[Man(a1-2)Man(a1-6)]Man(a1-6)]Man(b1-4)GlcNAc(b1-4)GlcNAc. The following applies: glycan notation: IUPAC condensed, linker removed. Put shortly:
as §1

A further assay has as its system GlcNAc3Prop(b1-4)GlcNAc. The following applies: glycan notation: IUPAC condensed, linker removed. Put shortly: as §1
The test system of a further assay is Kdn(a2-3)Gal(b1-4)GlcNAc. The following applies: glycan notation: IUPAC condensed, linker removed. An outline of the steps: as §1
Assay [6] has as its system Kdn(a2-3)Gal(b1-4)[Fuc(a1-3)]GlcNAc. The following applies: glycan notation: IUPAC condensed, linker removed. An outline of the steps:
as §1

The subject of assay [7] is GlcNAc(b1-4)[GlcNAc(b1-6)]GalNAc. The following applies: glycan notation: IUPAC condensed, linker removed. Put shortly: as §1
Assay [8] relates to Man(a1-2)Man(a1-3)[Man(a1-2)Man(a1-6)]Man(a1-6)[Man(a1-2)Man(a1-2)Man(a1-3)]Man(b1-4)GlcNAc(b1-4)GlcNAc. The following applies: glycan notation: IUPAC condensed, linker removed. Put shortly:
as §1

Assay [9] has as its system GlcNAc(b1-3)[GlcNAc(b1-6)]Gal(b1-4)GlcNAc. The following applies: glycan notation: IUPAC condensed, linker removed. Put shortly:
as §1

In the next assay the test system is GlcNAc(b1-6)GalNAc. The following applies: glycan notation: IUPAC condensed, linker removed. Put shortly:
as §1

For assay [10], the system named is Man(a1-2)Man(a1-2)Man(a1-6)[Man(a1-3)]Man. The following applies: glycan notation: IUPAC condensed, linker removed. An outline of the steps:
as §1

Assay [11] concerns Man(a1-2)Man(a1-3)[Man(a1-2)Man(a1-6)]Man(a1-6)[Man(a1-2)Man(a1-2)Man(a1-3)]Man. The following applies: glycan notation: IUPAC condensed, linker removed. An outline of the steps:
as §1

In another assay the test system is Man(a1-2)Man(a1-3)Man. The following applies: glycan notation: IUPAC condensed, linker removed. Put shortly:
as §1

The test system of assay [12] is GlcNAc(b1-6)Gal(b1-4)GlcNAc. The following applies: glycan notation: IUPAC condensed, linker removed. An outline of the steps: as §1
For assay [13], the system named is GlcNAc6S(b1-3)Gal(b1-4)GlcNAc. The following applies: glycan notation: IUPAC condensed, linker removed. An outline of the steps:
as §1

The next assay has as its system Kdn(a2-6)Gal(b1-4)GlcNAc. The following applies: glycan notation: IUPAC condensed, linker removed. Put shortly:
as §1

In assay [14] the test system is GlcNAc(b1-3)[GlcNAc(b1-4)][GlcNAc(b1-6)]GlcNAc. The following applies: glycan notation: IUPAC condensed, linker removed. An outline of the steps: as §1

This is one part of a sample in which the strongest signals are shown more often than they occur.

Chain of PILRa (Mus musculus), Q2YSF3 (Q2YSF3 entry or part of it): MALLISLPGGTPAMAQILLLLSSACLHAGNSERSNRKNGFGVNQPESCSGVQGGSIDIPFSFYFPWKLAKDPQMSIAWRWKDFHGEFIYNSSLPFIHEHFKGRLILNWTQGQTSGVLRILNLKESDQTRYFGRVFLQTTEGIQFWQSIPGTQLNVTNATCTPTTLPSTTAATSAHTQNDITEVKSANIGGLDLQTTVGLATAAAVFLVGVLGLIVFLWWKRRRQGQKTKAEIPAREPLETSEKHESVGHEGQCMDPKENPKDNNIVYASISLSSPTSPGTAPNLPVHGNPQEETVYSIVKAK
Chain of Avaren (Actinomycete K97) (chain, as listed by the source): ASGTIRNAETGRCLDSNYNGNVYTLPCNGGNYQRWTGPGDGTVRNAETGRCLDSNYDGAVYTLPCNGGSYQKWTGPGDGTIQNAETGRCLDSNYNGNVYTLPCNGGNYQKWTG
Chain of SRLC (Mus musculus), Q8VIF6 (Q8VIF6 other isoform, or with tags, fused parts or gaps): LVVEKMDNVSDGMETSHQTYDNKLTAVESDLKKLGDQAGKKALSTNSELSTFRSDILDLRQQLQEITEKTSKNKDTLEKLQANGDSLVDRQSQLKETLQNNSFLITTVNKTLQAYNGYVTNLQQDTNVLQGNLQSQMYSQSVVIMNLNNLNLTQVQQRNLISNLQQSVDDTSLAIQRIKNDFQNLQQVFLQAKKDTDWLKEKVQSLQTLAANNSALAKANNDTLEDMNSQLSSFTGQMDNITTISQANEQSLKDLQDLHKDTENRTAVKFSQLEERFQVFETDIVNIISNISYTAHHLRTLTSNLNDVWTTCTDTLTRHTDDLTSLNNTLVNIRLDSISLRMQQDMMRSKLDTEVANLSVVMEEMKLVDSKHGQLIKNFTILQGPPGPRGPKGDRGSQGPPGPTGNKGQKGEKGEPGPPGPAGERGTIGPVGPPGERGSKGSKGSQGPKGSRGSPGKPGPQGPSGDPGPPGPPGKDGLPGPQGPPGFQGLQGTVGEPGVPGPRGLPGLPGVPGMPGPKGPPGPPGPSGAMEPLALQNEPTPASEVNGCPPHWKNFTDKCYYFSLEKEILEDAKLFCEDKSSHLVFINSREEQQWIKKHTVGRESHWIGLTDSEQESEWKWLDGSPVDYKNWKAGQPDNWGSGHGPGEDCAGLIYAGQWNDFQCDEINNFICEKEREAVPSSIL
Chain of CHI3L1 (Homo sapiens), P36222 (P36222 whole entry): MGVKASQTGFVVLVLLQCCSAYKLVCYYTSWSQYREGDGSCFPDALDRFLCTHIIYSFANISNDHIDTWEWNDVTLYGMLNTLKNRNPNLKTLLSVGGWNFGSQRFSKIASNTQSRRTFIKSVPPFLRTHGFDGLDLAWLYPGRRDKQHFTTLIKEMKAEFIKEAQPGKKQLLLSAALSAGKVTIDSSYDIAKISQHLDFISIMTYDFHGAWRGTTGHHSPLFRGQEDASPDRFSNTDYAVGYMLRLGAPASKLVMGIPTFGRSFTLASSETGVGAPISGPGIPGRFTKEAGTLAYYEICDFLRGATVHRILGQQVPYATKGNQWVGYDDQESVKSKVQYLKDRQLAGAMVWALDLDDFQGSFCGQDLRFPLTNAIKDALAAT
Chain of CHT (Homo sapiens) (chain, as listed by the source): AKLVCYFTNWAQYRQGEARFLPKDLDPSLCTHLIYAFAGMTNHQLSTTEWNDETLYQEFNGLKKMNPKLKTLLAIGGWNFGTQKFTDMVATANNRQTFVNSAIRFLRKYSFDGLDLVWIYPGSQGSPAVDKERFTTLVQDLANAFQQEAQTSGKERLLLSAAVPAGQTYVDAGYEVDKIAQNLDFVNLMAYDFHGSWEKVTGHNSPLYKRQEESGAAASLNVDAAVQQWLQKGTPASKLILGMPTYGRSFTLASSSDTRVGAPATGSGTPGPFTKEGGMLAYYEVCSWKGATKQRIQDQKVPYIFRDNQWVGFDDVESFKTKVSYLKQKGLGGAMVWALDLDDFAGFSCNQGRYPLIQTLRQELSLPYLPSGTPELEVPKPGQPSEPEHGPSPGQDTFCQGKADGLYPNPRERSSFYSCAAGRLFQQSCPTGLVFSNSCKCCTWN
Chain of PILRb (Mus musculus), Q2YSF2 (Q2YSF2 entry or part of it): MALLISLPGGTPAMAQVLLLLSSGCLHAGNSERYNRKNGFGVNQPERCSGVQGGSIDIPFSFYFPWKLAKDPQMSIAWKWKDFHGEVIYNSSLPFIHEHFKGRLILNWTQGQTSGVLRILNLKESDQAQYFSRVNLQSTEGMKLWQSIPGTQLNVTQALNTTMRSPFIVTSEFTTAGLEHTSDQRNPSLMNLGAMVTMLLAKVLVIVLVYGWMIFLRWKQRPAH
Chain of C3b (Homo sapiens), P01024 (P01024 23-667): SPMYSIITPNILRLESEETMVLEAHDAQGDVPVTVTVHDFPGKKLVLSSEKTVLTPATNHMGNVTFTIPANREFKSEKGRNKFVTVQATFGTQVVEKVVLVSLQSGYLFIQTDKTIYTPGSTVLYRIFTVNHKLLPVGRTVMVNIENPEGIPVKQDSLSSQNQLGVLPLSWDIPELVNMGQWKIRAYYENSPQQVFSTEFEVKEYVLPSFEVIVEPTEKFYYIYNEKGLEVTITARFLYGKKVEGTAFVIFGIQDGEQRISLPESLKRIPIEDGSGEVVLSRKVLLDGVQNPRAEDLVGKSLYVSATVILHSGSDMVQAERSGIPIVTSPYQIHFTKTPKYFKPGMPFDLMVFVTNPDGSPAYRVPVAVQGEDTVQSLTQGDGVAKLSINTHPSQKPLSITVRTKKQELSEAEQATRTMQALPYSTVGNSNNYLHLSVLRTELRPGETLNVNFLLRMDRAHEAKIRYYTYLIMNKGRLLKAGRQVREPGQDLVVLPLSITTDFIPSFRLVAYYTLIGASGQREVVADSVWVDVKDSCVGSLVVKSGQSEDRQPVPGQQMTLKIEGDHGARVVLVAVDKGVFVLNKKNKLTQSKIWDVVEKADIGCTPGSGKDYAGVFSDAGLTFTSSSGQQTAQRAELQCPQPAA
Chain of Aggrecan (Rattus norvegicus), NP_071526 (chain, as listed by the source): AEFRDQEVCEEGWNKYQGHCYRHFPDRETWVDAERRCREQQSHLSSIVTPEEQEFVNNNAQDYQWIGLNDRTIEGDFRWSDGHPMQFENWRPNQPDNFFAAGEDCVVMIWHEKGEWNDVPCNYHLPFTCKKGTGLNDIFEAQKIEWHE
Chain of wLAT-1A (Homo sapiens), Q01650 (Q01650 whole entry): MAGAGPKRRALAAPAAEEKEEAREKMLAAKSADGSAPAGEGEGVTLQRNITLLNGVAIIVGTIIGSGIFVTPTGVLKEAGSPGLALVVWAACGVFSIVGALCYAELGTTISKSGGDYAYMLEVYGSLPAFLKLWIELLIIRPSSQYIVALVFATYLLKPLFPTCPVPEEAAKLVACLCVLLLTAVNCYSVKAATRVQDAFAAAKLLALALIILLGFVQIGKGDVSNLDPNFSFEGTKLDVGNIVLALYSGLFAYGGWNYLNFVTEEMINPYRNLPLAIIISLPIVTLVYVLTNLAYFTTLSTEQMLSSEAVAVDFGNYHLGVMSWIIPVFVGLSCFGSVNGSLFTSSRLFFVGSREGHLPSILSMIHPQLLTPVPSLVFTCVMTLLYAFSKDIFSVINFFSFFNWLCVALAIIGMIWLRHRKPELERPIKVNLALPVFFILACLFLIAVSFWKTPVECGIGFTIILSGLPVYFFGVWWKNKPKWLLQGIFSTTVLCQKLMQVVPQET
Chain of Neurocan (Homo sapiens), O14594 (O14594 other isoform, or with tags, fused parts or gaps): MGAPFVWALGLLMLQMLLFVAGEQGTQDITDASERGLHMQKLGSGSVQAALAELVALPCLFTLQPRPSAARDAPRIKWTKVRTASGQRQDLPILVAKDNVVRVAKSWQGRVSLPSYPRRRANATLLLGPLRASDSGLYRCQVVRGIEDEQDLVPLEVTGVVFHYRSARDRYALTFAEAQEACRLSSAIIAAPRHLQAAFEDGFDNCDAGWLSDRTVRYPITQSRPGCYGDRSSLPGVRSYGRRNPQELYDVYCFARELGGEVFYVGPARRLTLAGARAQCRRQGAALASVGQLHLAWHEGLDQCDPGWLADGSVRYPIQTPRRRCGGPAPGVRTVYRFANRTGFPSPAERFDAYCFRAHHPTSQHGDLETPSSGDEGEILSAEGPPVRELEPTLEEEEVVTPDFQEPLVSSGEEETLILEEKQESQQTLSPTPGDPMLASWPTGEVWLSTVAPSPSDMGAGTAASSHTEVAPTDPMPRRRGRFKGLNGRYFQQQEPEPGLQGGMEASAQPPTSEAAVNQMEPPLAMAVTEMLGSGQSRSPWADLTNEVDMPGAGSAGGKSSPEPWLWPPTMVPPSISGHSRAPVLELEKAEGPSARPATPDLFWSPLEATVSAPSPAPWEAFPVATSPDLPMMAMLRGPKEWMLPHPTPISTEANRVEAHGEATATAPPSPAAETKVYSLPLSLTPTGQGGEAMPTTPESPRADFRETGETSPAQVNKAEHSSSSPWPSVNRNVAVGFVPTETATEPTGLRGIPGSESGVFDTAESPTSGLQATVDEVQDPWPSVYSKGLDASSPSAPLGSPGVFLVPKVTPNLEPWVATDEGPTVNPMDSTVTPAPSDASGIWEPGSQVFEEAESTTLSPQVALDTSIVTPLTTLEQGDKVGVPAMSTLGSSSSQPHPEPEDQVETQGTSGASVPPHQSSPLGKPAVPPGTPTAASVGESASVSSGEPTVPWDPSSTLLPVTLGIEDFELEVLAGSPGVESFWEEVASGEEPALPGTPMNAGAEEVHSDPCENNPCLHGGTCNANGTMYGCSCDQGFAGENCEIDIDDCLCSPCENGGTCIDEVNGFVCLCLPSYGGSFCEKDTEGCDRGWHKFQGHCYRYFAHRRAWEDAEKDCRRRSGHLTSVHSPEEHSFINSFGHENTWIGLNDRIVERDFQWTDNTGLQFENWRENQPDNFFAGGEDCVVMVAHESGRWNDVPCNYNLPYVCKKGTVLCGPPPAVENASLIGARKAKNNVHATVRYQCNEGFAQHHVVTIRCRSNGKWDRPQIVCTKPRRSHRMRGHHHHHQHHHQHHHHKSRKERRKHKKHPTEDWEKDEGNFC
Chain of Regenerating Gene IV (Homo sapiens), Q9BYZ8 (Q9BYZ8 whole entry, looked up): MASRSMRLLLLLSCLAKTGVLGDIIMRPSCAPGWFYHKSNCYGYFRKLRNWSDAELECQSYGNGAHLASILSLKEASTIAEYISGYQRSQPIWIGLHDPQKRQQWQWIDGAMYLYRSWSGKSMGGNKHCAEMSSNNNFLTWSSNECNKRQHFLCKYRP

With CHT (Homo sapiens), the “glycan array binding signal (z-score)” value in assay [1] (mutation: D138V, E140I) is 11.9; in [2] (mutation: D138V, E140I), 8.66; in the assay with Kdn(a2-3)Gal(b1-3)GlcNAc (mutation: D138V, E140I), -0.105; in assay [3], -0.189.
For the substance SRLC (Mus musculus), Q8VIF6, the “glycan array binding signal (z-score)” value in the assay on Kdn(a2-3)Gal(b1-3)GlcNAc is -0.229; in [4] it was -0.206; in assay [5] it was -0.241.
As to CHI3L1 (Homo sapiens), P36222, the “glycan array binding signal (z-score)” value in assay [1] was 15.6; in [2], 14.5; with GlcNAc3Prop(b1-4)GlcNAc, -0.044; with Kdn(a2-3)Gal(b1-4)GlcNAc, -0.144; in assay [6], 0.381.
In the case of Aggrecan (Rattus norvegicus), NP_071526, the “glycan array binding signal (z-score)” value in assay [7] was 0.018; in assay [8], 0.607.
For the substance Avaren (Actinomycete K97), the “glycan array binding signal (z-score)” value in assay [9] is -0.108; with GlcNAc(b1-6)GalNAc it was -0.119; in [4], 2.52; in [10] it was 14.7; in assay [8], 1.26; in assay [11] it was 11.2.
In the case of MpAFP RI GFP (Marinomonas primoryensis), in assay [1], the “glycan array binding signal (z-score)” value is -0.527.
For the substance Siglec-8 (Homo sapiens), Q9NYZ4, the “glycan array binding signal (z-score)” value is -0.111 in assay [2], -0.467 in assay [7] (mutation: R125K) and -0.003 in the assay with Man(a1-2)Man(a1-3)Man.
Consider PILRb (Mus musculus), Q2YSF2, for which the “glycan array binding signal (z-score)” value is -0.432 in [2], -0.025 in the assay on GlcNAc(b1-6)GalNAc and 0.391 in assay [6].
As to HARE (Homo sapiens), Q8WWQ8, the “glycan array binding signal (z-score)” value with Kdn(a2-3)Gal(b1-3)GlcNAc is -0.646.
Regarding PILRa (Mus musculus), Q2YSF3, the “glycan array binding signal (z-score)” value in assay [12] is -0.314; in the assay on GlcNAc3Prop(b1-4)GlcNAc it was -0.331; in [13] it was 0.098; in the assay with Kdn(a2-6)Gal(b1-4)GlcNAc it was -0.059.
As to “Regenerating Gene IV (Homo sapiens), Q9BYZ8”, the “glycan array binding signal (z-score)” value with GlcNAc3Prop(b1-4)GlcNAc was -0.463.
Take wLAT-1A (Homo sapiens), Q01650: the “glycan array binding signal (z-score)” value with GlcNAc(b1-6)GalNAc was 0.369; in the assay with GlcNAc3Prop(b1-4)GlcNAc it was 0.213.
Turning to Neurocan (Homo sapiens), O14594, in assay [2], the “glycan array binding signal (z-score)” value is -0.99.
As to C3b (Homo sapiens), P01024, the “glycan array binding signal (z-score)” value is 7.72 in assay [14], 2.75 in [7], -0.561 in the assay with Kdn(a2-3)Gal(b1-4)GlcNAc and 0.007 in [4].
